“And” between values parts separate entries of the source, which are not always exact repeats. Equal values may be shown once. Some compounds were tested as several samples or in several runs, with calls that do not always agree. The source made the active and inactive calls. Unless noted, how the calls were made is not given here.
What was measured:
[1] = compound effects on lung adenocarcinoma cell viability – A549, calcein-AM fluorescence, 48 h, basal, profiling panel (AID 1162); conditions: higher = more signal; further: test concentration not given here
[2] = compound effects on differentiated 3T3-L1 adipocyte viability – cell-based, 3T3-L1 adipocytes, calcein-AM fluorescence, 48 h, basal, profiling panel (AID 1163); conditions: 3T3-L1 adipocytes viability, higher = more signal; further: test concentration not given here
[3] = compound effects on hepatocellular carcinoma cell viability – HepG2, calcein-AM fluorescence, 48 h, basal, profiling panel (AID 1164); conditions: higher = more signal; further: test concentration not given here
[4] = compound effects on multiple myeloma cell viability – MM1S, calcein-AM fluorescence, 48 h, basal, profiling panel (AID 1165); conditions: higher = more signal; further: test concentration not given here
[5] = calcein-AM signal in unstimulated myeloma cells – cell-based, calcein-AM fluorescence, 48 h, PK04 Diversity Set, profiling panel (AID 1166); conditions: RPMI8226 myeloma viability, higher = more signal;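 further: cells grown under basal conditions without added stimulus; test concentration not given here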
[6] = JC-1 mitochondrial signal, unstimulated HepG2 cells – cell-based, JC-1 fluorescence, 24 h, 100 nL compound, profiling panel (AID 1167); conditions: HepG2 mitochondrial potential, higher = more signal; further: test concentration not given here
[7] = JC-1 mitochondrial signal, unstimulated adipocytes – cell-based, JC-1 fluorescence, 3T3-L1 adipocytes, 24 h, 100 nL compound, profiling panel (AID 1168); conditions: JC-1 mitochondrial fluorescence, higher = more signal, called active from +8 up or from −8 down; further: test concentration not given here
[8] = JC-1 mitochondrial signal, unstimulated myeloma cells – cell-based, JC-1 fluorescence, RPMI8226, 24 h, 100 nL compound, profiling panel (AID 1169); conditions: JC-1 mitochondrial potential fluorescence, higher = more signal; further: test concentration not given here
[9] = JC-1 mitochondrial signal, unstimulated MM1S myeloma – cell-based, JC-1 fluorescence, 24 h, 100 nL compound, profiling panel (AID 1170); conditions: MM1S mitochondrial potential, higher = more signal; further: test concentration not given here
[10] = resazurin metabolic signal in A549 cells – cell-based, resazurin fluorescence, 24 h, PK04 Diversity Set, profiling panel (AID 1171); conditions: A549 viability, higher = more signal, called active from +8 up or from −8 down; further: test concentration not given here
[11] = resazurin metabolic signal in HepG2 cells – cell-based, resazurin fluorescence, 24 h, PK04 Diversity Set, profiling panel (AID 1172); conditions: HepG2 viability, higher = more signal; further: test concentration not given here
[12] = budding yeast growth changes without added modifier – OD600, strain BY4716, 24 h, basal condition, primary screen (AID 1173); conditions: S. cerevisiae BY4716 growth, OD600, 24 h; higher = more signal, called active from +8 up or from −8 down
[13] = viability profiling in MM1S myeloma cells – cell-based, resazurin fluorescence, basal, 24 h, PK04 Diversity Set, profiling panel (AID 1174); conditions: higher = more signal, called active from +8 up or from −8 down; further: test concentration not given here
[14] = target: Dihydroorotate dehydrogenase (quinone), mitochondrial (Plasmodium falciparum (isolate 3D7)) (UniProt Q08210); experiment: inhibition of P. falciparum DHODH – biochemical, C-terminal His tag, absorbance 600 nm, primary screen (AID 1175); conditions: PfDHODH enzyme, DCIP absorbance 600 nm; higher = more signal, called active from +8 up or from −8 down;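 further: recombinant parasite enzyme with a five histidine tag at its C terminus; test concentration not given here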
Chain of Dihydroorotate dehydrogenase (quinone), mitochondrial (Plasmodium falciparum (isolate 3D7)) (Q08210 whole entry, looked up): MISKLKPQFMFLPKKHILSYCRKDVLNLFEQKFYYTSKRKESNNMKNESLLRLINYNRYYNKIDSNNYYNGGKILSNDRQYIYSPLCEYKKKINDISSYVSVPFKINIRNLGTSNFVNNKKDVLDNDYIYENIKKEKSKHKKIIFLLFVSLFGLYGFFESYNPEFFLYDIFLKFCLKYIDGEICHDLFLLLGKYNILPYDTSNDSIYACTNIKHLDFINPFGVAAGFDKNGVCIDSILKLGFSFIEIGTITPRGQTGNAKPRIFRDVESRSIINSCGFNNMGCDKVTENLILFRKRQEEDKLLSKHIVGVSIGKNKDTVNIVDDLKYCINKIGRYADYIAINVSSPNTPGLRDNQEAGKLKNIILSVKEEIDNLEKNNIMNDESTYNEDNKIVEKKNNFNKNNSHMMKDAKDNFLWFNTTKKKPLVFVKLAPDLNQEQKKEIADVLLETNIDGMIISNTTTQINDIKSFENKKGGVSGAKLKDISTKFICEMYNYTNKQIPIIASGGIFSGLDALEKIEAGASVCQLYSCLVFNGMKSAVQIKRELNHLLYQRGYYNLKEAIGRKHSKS

[15] = inhibition of PAO1 biofilm formation – strain PAO1, LB-PBS medium, absorbance 600 nm, primary screen (AID 1176); further: test concentration not given here; conditions: P. aeruginosa PAO1 growth/biofilm, A600, 12 h; higher = more signal
[16] = growth modulation of vineyard yeast isolate – strain RM11-1a, OD600, basal, 24 h, primary screen (AID 1177);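 further: cultures grown under basal conditions with no added stressor; test concentration not given here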; conditions: S. cerevisiae RM11-1a growth, OD600, 24 h; higher = more signal, called active from +8 up or from −8 down
[17] = growth of efflux-deficient E. coli DRC39 – strain DRC39, OD650, 24 h, E. coli filamentation inducers, primary screen (AID 1178);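 further: growth measured as culture turbidity by optical density at 650 nm; test concentration not given here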; conditions: E. coli DRC39 acrAB, higher = more signal, called active from +8 up or from −8 down
[18] = growth of efflux-deficient E. coli DRC39 – strain DRC39, OD650, 48 h, E. coli filamentation inducers, primary screen (AID 1179);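 further: screen aims at cell division blockers that make cells filament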; conditions: E. coli DRC39 delta-acrAB growth, higher = more signal, called active from +8 up or from −8 down
[19] = viability profiling in RPMI8226 myeloma cells – cell-based, resazurin fluorescence, basal, 24 h, PK04 Diversity Set, profiling panel (AID 1180); conditions: higher = more signal;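 further: RPMI8826 multiple myeloma cell line at 5000 cells per well; test concentration not given here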
[20] = target: E3 ubiquitin-protein ligase XIAP (Homo sapiens) (UniProt P98170); experiment: small molecules binding XIAP protein – biophysical, small-molecule microarray, fluorescence 635 nm, primary screen (AID 1181); conditions: higher = more signal;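 further: score merges 667 nm emission and signal to noise over triplicate slides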
Chain of E3 ubiquitin-protein ligase XIAP (Homo sapiens) (P98170 whole entry, looked up): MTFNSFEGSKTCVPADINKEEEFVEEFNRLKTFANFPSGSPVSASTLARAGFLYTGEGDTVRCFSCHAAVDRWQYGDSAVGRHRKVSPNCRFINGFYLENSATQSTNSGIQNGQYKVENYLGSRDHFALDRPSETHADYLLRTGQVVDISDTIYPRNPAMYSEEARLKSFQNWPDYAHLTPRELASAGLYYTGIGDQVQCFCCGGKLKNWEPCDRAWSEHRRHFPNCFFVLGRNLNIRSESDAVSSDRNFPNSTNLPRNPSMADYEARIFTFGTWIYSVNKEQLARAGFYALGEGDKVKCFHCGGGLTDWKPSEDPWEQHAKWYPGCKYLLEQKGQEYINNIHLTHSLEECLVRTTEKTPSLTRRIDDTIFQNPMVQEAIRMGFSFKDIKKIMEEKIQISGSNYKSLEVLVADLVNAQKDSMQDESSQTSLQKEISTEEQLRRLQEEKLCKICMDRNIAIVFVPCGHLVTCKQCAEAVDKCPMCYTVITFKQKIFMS

Row | SMILES | z-score [1] | z-score [2] | z-score [3] | z-score [4] | z-score [5] | z-score [6] | z-score [7] | z-score [8] | z-score [9] | z-score [10] | z-score [11] | z-score [12] | z-score [13] | composite z-score [14] | z-score [15] | z-score [16] | z-score [17] | z-score [18] | z-score [19] | composite z-score [20]
1 | COC(=O)C1=C(C)N(Cc2ccccc2)C2=C(C(C)=O)C[C@@](O)(C(=O)OC)C(=O)N2[C@@H]1c1ccccc1 | -0.112 and 0.965 | 0.501 and 0.0527 | -0.491 and 0.55 | 1.11 and 0.699 | -0.0117 and 1 | 0.931 and 0.372 | 0.227 (inactive) and -0.00623 (inactive) | 0.689 and -0.71 | -0.16 and -0.174 | 1.25 (inactive) and 1.03 (inactive) | 0.5 and 0.54 | -1.89 (inactive) and -2.55 (inactive) | -1.51 (inactive) and 0.956 (inactive) | -0.557 (inactive) and -0.986 (inactive) | 0.781 (inactive) | -1.29 (inactive) and -2.02 (inactive) | -0.0507 (inactive) and 0.915 (inactive) | 0.0063 (inactive) and -1.49 (inactive) | 1.28 and 0.192 | 0.215 and -0.005
2 | CCOC(=O)[C@@H]1CC=C2CC1C(=O)N1CCC[C@@H]1[C@H]2O[Si](C)(C)C(C)(C)C (stereo not given in full) | -0.366 and -0.566 | -0.0834 and 0.84 | -0.45 and -1.76 | -0.204 and -0.227 | -1.71 and -2.37 | -1.48 and 0.214 | -0.649 (inactive) and 0.192 (inactive) | -0.0804 and 0.132 | 0.144 and 0.321 | 0.016 (inactive) and 2.5 (inactive) | -0.464 and 1.65 | 0.0163 (inactive) and -8.53 (active) | -0.226 (inactive) and 1.07 (inactive) | -0.259 (inactive) and -0.198 (inactive) | -0.0825 (inactive) and -0.377 (inactive) | -1.35 (inactive) and 0.069 (inactive) | 0.03 (inactive) and 0.867 (inactive) | 0.262 (inactive) and -0.586 (inactive) | -0.516 and 0.845 | -0.343 and -0.171
3 | C=C[C@@H](OC)[C@H](O)c1ccc(OCCO)cc1 | 0.143 and 0.72 | -0.434 and 0.971 | 0.124 and 0.628 | 0.663 and 0.916 | -0.486 and 0.64 | -0.244 and 0.904 | 0.36 (inactive) and -1.97 (inactive) | -0.982 and -0.69 | 0.88 and -1.28 | -0.133 (inactive) and -0.135 (inactive) | 0.242 and 0.884 | -5.46 (inactive) and -6.32 (inactive) | -0.154 (inactive) and 0.883 (inactive) | 0.358 (inactive) and -0.456 (inactive) | 0.519 (inactive) and 1.64 (inactive) | 0.526 (inactive) and -2.73 (inactive) | 0.0235 (inactive) and 1.08 (inactive) | 0.121 (inactive) and 1.48 (inactive) | -0.121 and 1.36 | -0.19 and -0.102
4 | COc1ccc(O[C@H]2C=C[C@@H](c3ccccc3)O[C@@H]2COC(=O)CCC(C)=NO[C@H](C)c2cn([C@H](CO)Cc3ccccc3)nn2)cc1 | -0.748 and -0.352 | 0.498 and 0.0533 | -1.06 and -0.619 | -0.764 and -2.3 | -2.54 and -1.69 | -0.796 and -0.898 | -2.62 (inactive) and -0.634 (inactive) | 0.0444 and -0.196 | -0.704 and 0.182 | 0.385 (inactive) and 0.277 (inactive) | 0.327 and 0.346 | 0.496 (inactive) and 1.83 (inactive) | 0.149 (inactive) and -0.116 (inactive) | 0.899 (inactive) and -0.413 (inactive) | -1.31 (inactive) and -0.491 (inactive) | 0.581 (inactive) and 1.67 (inactive) | 0.521 (inactive) and 0.693 (inactive) | -0.313 (inactive) and 0.596 (inactive) | 0.651 and 0.198 | -0.252 and -0.188
5 | Cc1cc2c(nc1C)CCCN2CC(O)CN1CCCc2nc(-c3ccc(Br)cc3)ccc21 (stereo not given) | -0.243 and -0.599 | 0.929 and 0.303 | -0.749 and -0.129 | 0.916 and -1.24 | -2.13 and -0.178 | 0.36 and 0.768 | -0.855 (inactive) and -1.29 (inactive) | 0.144 and -0.0117 | -0.488 and 0.538 | -0.347 (inactive) and 0.0661 (inactive) | -0.366 and -0.367 | -7.09 (inactive) and -1.64 (inactive) | -0.959 (inactive) and -0.771 (inactive) | 1.95 (inactive) and 1.18 (inactive) | -0.257 (inactive) and -0.0569 (inactive) | 1.37 (inactive) and 0.795 (inactive) | -0.342 (inactive) and 0.458 (inactive) | -0.752 (inactive) and 0.0169 (inactive) | 0.0199 and -0.821 | 1.1 and 1.9
6 | COC(=O)C1=C(C)N(Cc2ccccc2)C2=C3C(=O)N(C)C(=O)[C@@H]3[C@@](O)(C(=O)OC)C(=O)N2[C@@H]1c1ccccc1 | 0.77 and 0.914 | -0.159 and 0.143 | 0.215 and 1.05 | -0.607 and -0.213 | 0.0606 and 0.359 | 0.981 and 0.11 | -0.531 (inactive) and 0.96 (inactive) | 0.134 and -0.542 | 0.739 and 0.467 | 1.18 (inactive) and -1.08 (inactive) | 0.498 and -1.16 | -0.816 (inactive) and -1.23 (inactive) | 0.92 (inactive) and -0.281 (inactive) | -0.105 (inactive) and -0.613 (inactive) | -0.27 (inactive) and 0.0039 (inactive) | -0.544 (inactive) and -2.42 (inactive) | 0.448 (inactive) and -0.0247 (inactive) | 0.275 (inactive) and 0.0957 (inactive) | 0.922 and -0.377 | -0.0622 and -0.0848
